# FBW7 activator = activators of human E3 ligase FBW7; Q969H0; AlphaScreen FBW7–phospho-cyclin E peptide binding, activator screen; normalized activity (activation), % at 26.1 µM; 0.13% of 650,000 active; AID 1259310; in the data active = normalized activity above about 1.9%;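 note: purified mutant Fbw7 with reduced substrate affinity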
# TEAD-YAP block = TEAD-YAP interaction inhibition. HEK-TIYL cells, TEAD-Gal4/YAP UAS-luciferase luminescence. inhibition, % at 9.12 µM. 1.4% of 640,000 active. AID 1259422; in the data active = inhibition above about 32%;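 note: 0% = median of test compound wells and 100% = reference inhibitor wells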
# MITF primary = inhibitors of human MITF; AID 1259374; O75030; 0.91% of 650,000 active; AlphaScreen MITF homodimerization, bead proximity signal; inhibition, % at 2.6 µM; in the data active = inhibition above about 50%;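 note: 0% = vehicle wells with protein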
# GPR151 activ = human GPR151 activation | PathHunter beta-arrestin GPR151 cells, luminescence | activation, % at 11.2 µM | 1% of 650,000 active | AID 1508602; in the data active = activation above about 4.9%;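 note: 0% = median of compound wells and 100% = cells with positive control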
# Target sequence (Q8TDV0 whole entry, looked up): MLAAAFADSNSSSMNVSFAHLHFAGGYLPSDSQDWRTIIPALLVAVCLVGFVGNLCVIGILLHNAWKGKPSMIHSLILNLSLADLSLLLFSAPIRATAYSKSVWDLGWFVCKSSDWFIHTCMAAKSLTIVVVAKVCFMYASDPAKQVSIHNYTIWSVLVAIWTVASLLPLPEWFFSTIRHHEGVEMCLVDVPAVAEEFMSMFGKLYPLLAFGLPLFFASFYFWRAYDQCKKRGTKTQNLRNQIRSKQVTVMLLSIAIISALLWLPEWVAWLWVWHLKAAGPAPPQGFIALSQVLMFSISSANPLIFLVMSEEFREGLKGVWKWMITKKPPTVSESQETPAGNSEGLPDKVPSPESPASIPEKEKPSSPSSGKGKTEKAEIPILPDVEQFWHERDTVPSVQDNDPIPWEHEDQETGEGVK
# * hit, by the source's call. This is a sample that favours compounds with a hit; in the whole collection about 3.5% have one here.
SMILES,FBW7 activator,TEAD-YAP block,MITF primary,GPR151 activ
Cc1nc(NCCNC(=O)Cc2ccc(F)cc2)cc(N(C)C)n1,0,-1,7,2
COc1ccc(C2=NN(C(=O)CSc3nnc(CNC(=O)c4cccs4)n3-c3ccccc3)C(c3ccc(OC)cc3)C2)cc1 (stereo not given),0,-3,-4,1
CC(C)(C)c1ccc(OCCSc2nc3ccccc3n2CC(N)=O)cc1,0,48*,-2,0
CS(=O)(=O)C1=NN2C(=N)/C(=C\c3ccc(Br)o3)C(=O)N=C2S1,0,-10,79*,3
O=C(CCl)N1CCN(c2ccc([N+](=O)[O-])cc2)CC1,0,34*,7,0
COc1cc2c(-c3ccccc3Cl)nc3c(c(C)nn3-c3ccccc3)c2cc1OC,0,40*,14,0
Cc1ccccc1CN1CCN2C(=O)[C@@H]3CCCN3C(=O)[C@H]2C1,1,46*,17,-1
Cc1ccc2nc(Nc3nc(C)c(C)c(=O)[nH]3)nc(C)c2c1,0,-32,4,0
Oc1c(C(c2cccs2)N2CCN(c3ccccc3)CC2)ccc2cccnc12 (stereo not given),0,87*,18,0
NC(=O)CN1CCCC1=Nc1ccccc1,0,0,-4,-1
COCCNC(=O)c1ccc2cncc(-c3cc4ccccc4o3)c2n1,0,60*,5,0
Cc1nc(C)c(/C(O)=C/c2nc3ccccc3oc2=O)s1,1,-4,58*,-3
NC(=O)c1ccccc1Nc1cc(NC(=O)Cc2ccc([N+](=O)[O-])cc2)ncc1C(F)(F)F,0,96*,2,1
Cc1ccc(OC(=O)c2nc(S(C)(=O)=O)ncc2Cl)cc1C,0,48*,9,-1
O=C(Nc1ccc2c(c1)OCCO2)c1ccccc1NC(=S)NCCN1CCOCC1,0,73*,-7,-8
COc1ccc2oc(=O)c(C(=O)NCCN3CCOCC3)cc2c1,0,-4,22,0
Cn1c(-c2ccccc2)cn2cc(-c3ccc(F)cc3)nc12,0,97*,6,-5
Brc1ccc(N2CCOCC2)nc1,0,-1,1,1
COC(=O)CON1C(=O)CN(C(=O)c2ccccc2)C1c1cccc([N+](=O)[O-])c1 (stereo not given),0,3,2,-1
COc1ccc(-c2cc3nc(C)c(CCC(=O)NC4CCCC4)c(C)n3n2)c(OC)c1,1,7,18,3
Cc1ncn(-c2ccc(Nc3ncc4cccc(-n5ccnc5)c4n3)cc2)n1,5.7*,38*,5,0
Cn1cc(-c2cccc3cnc(NC4CCN(C(=O)N5CCCC5)C4)nc23)cn1 (stereo not given),0,39*,0,-1
CC(C)(C)c1ccc(Cn2cnc3sc4c(c3c2=O)CCCC4)cc1,0,62*,-2,1
COCCCNC(=O)c1cc(Sc2ccccc2Cl)nc2ccccc12,0,-7,-2,2
CN(C)c1ccc(Nc2c([N+](=O)[O-])c(=O)oc3ccccc23)cc1,0,53*,4,1
SMILES,FBW7 activator,TEAD-YAP block,MITF primary,GPR151 activ
O=C(Nc1ccc2oc(-c3cc(Br)ccc3Cl)nc2c1)c1cc(I)ccc1Cl,0,-4,-9,-1
COc1cc(/C=C2\SC(=S)N(Cc3ccco3)C2=O)ccc1OCC(=O)O,0,8,3,-1
O=C(O)C1Nc2c(O)cccc2C2C=CCC12 (stereo not given),0,-3,108*,2
CCOc1ccc2nc(N3CCCCC3)sc2c1,0,53*,3,-6
COc1ccc(O)c(/C=N/NC(=O)c2ccc(NC(=O)c3ccccc3Cl)cc2)c1,0,34*,1,2
CCN(CC)C(=O)C1CCCN(c2nc(N)c3ncn(-c4ccccc4)c3n2)C1 (stereo not given),0,46*,-13,-2
CCCOc1ccc(/C=C(\C#N)C(=O)Nc2ccc(OC)cc2)cc1,0,2,5,0
Cc1sc2nc(CSCC(=O)NCC(F)(F)F)[nH]c(=O)c2c1C,0,3,7,2
Fc1cccc(-c2nn3c(C4COc5ccccc5O4)nnc3s2)c1 (stereo not given),0,3,-6,0
O=C(C1CC1)N1CCc2cc(Br)cc(S(=O)(=O)Nc3cccc(F)c3)c21,0,42*,11,1
CN1CCN(C(=O)c2ccc(-c3nc(NCCN4CCOCC4)c4ncn(-c5ccsc5)c4n3)cc2)CC1,0,23,16,-2
Cc1ccc(C(C)(C)C)c(OCC(=O)Nc2nccs2)c1,0,50*,11,-1
CCOC(=O)C1(CC2CC2)CCN(C(=O)C(c2cccnc2)N2CCOCC2)CC1 (stereo not given),0,4,10,-1
O=C(CSc1nc2ccccc2[nH]1)Nc1ccc(Cl)cn1,0,75*,6,1
Cc1ccc(CNc2nc(N)n(-c3ccccc3)n2)cc1,0,-7,15,1
CCc1ccc(N(CC(=O)N2CCc3ccccc32)S(=O)(=O)c2c(C)noc2C)cc1,0,2,2,-1
CCOC(=O)C1CCCN(c2cc(Nc3cccc(OC)c3)c3c4c(onc24)-c2ccccc2C3=O)C1 (stereo not given),0,-2,64*,0
CC(=O)c1ccc(OCc2cc(C(=O)N(C)CC(O)c3ccccc3)no2)cc1 (stereo not given),0,-26,1,-2
COc1ccc(CNC(=O)N2CCC(c3nnc(C4CC4)s3)CC2)cc1,3.1*,4,5,0
O=C(NCCCn1ccnc1)c1ccc2cncc(-c3cc4ccccc4o3)c2n1,0,46*,-2,-1
COC(=O)C(C)N1C(=O)S/C(=C/c2cc(OC)c(OC)cc2[N+](=O)[O-])C1=O (stereo not given),0,2,14,1
COc1ccc(OCCOCCOc2ccccc2C=O)cc1,0,46*,-7,-1
O=C(CCS(=O)(=O)c1ccc(Br)cc1)Nc1nccs1,0,11,11,2
O=C(OCCCc1nc2ccccc2[nH]1)c1cccs1,0,-5,10,-1
COc1ccc(C2C(C(=O)N(C)CCc3ccccn3)c3ccccc3C(=O)N2Cc2ccc(F)cc2)cc1 (stereo not given),0,9,-3,0
SMILES,FBW7 activator,TEAD-YAP block,MITF primary,GPR151 activ
CCOc1ccc(NC(=O)C(=O)NCCCO)cc1,1,-11,19,0
OC(COCc1ccccc1F)CN1CCN(c2ccccc2)CC1 (stereo not given),0,-1,4,1
O=C(CSc1nnc2c(n1)[nH]c1ccccc12)Nc1ccc(Cl)cn1,0,57*,6,0
Cc1cc(C)c(NC(=O)c2ccc(Cl)cc2)c([N+](=O)[O-])c1,0,42*,-2,-2
CC(CCCC(C)(C)O)NC(=O)c1cc(COc2ccc3ncccc3c2)on1 (stereo not given),0,33*,11,5
Nc1nccc(-c2ccc3nc(C4COc5ccc(C(=O)NC6CCCC6)cc5C4)[nH]c3c2)n1 (stereo not given),2.4*,-2,14,2
N#Cc1cc2cc3c(cc2nc1NCCNC(=O)Nc1ccccc1C(F)(F)F)OCO3,0,-1,7,1
CCN(CC)CCn1c(-c2ccc(Cl)cc2)cn2c3ccccc3nc12,0,10,3,-1
O=C(O)c1ccc(NCCSCc2ccccc2)c([N+](=O)[O-])c1,0,35*,-5,0
Cc1cccc2cc3c(nc12)OCC(=O)N(Cc1ccccc1)C3,26*,58*,14,0
